PubChem BioAssay AID1851 (National Center for Advancing Translational Sciences (NCATS), 2009)
Among all 16,000 compounds or so, about 2,600 (16%) were called active. About 20% were inconclusive and are not listed. Calls come from the whole dose curve; as a rule, active = well fitted curve in the direction sought with a large enough effect; inconclusive = small, poorly fitted or top-dose-only effect, or effect the other way; inactive = no such curve, though single readings can be large or run the other way. Not all results are given here.

Target: Cytochrome P450 2D6 (Homo sapiens) (UniProt P10635)
Sequence (P10635 whole entry, looked up): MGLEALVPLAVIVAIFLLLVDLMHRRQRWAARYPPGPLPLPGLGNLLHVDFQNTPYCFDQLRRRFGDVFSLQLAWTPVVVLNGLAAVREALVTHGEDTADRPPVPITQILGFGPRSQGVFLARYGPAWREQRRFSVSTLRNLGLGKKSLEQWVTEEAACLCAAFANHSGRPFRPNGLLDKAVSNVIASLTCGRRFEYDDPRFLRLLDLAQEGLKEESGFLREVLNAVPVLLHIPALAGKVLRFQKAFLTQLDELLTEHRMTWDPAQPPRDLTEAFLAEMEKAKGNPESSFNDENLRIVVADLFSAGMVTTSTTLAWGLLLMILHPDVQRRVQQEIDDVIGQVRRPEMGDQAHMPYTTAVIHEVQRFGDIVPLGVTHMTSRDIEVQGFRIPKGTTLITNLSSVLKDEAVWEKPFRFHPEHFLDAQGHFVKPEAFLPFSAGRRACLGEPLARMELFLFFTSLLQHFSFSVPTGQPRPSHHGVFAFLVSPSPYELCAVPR
Test: Cytochrome panel assay with activity outcomes
Conditions: recombinant CYP, pro-luciferin dealkylation, luminescence, p450-cyp2d6; series mostly up to 57.1 µM
% is set by controls: 0 for no effect and ±100 for the full control effect.

Q: For FC(F)(F)c1ccccc1-c1ccc2ncnc(NC3CCNCC3)c2c1, which AC50 is on record?
A: inactive

Q: With COc1cccc(-c2nnc3sc(-c4ccc(C)cc4)nn23)c1 as the compound, how does the AC50 read?
A: inactive

Q: CN(C)CCOC(=O)COc1ccc(Cl)cc1 was tested. Which AC50 did it give?
A: inactive

Q: How did the activity, negative = inhibition turn out when CCCNC(=O)OC[C@H]1O[C@@H](CCO/N=C\[C@@H](NS(=O)(=O)c2ccc(C)cc2)[C@H](C)/C=C\CC(=O)OC)C=C[C@@H]1Oc1ccc(OC)cc1 was run?
A: -7.16% [at 11.4 µM] (inactive)

Q: Which AC50 does the source give for COc1ccc(NC(=O)N2CC[C@@]3(CCCN(S(C)(=O)=O)C3)C2)cc1 here?
A: inactive

Q: For COc1ccc(S(=O)(=O)N2CCCN(CCC(=O)Nc3cccc(C(F)(F)F)c3)CC2)cc1, which AC50 is on record?
A: 8.91 µM (active)

Q: How did the AC50 turn out when COc1ccc(C2C(C(=O)c3ccco3)=C(O)C(=O)N2Cc2cccnc2)cc1OC (stereo unspecified) was run?
A: inactive

Q: With OC(CCCN1CCCCC1)(c1ccccc1)c1ccccc1 as the compound, how does the AC50 read?
A: 0.126 µM (active)

Q: With Oc1ccc2ccccc2c1CN(Cc1c(O)ccc2ccccc12)C1CCCCC1 as the compound, how does the AC50 read?
A: 0.631 µM (active)

Q: For O=C(Oc1ccccc1)N1CCC2(CC1)CN(c1ccccc1)C2, which AC50 is on record?
A: inactive

Q: Which AC50 does the source give for CCOC(=O)c1c(-c2ccc(C)cc2)csc1NC(=O)C1CC=CCC1C(=O)O (stereo unspecified) here?
A: inactive

Q: Cc1cccc2sc(NC(=O)C3c4ccccc4Oc4ccccc43)nc12 was tested. Which AC50 did it give?
A: inactive

Q: C[C@@]1(O)CCOC(=O)C1 was tested. Which AC50 did it give?
A: inactive

Q: With Cc1ccc(OCC(=O)NNC(=O)c2cccnc2)cc1 as the compound, how does the AC50 read?
A: inactive

Q: Which AC50 does the source give for O=c1c(-c2cc(F)cc(F)c2)nc2cnc(N3CCOCC3)nc2n1C1CC1 here?
A: inactive

Q: For N#Cc1ccc(C(=O)Nc2ccc(N3CCN(C(=O)c4ccco4)CC3)cc2)c(F)c1, which AC50 is on record?
A: inactive

Q: With COc1cccc(Nc2ncc3nc(C)c(=O)n(CCc4ccccc4)c3n2)c1 as the compound, how does the AC50 read?
A: inactive

Q: With Cc1cccc(C)c1NC(=O)C[N+](C)(C)C as the compound, how does the AC50 read?
A: inactive

Q: For Nc1ccc(C(=O)N/N=C/c2ccccc2)cc1, which AC50 is on record?
A: inactive

Q: Cc1sc2ncnc(OCC(=O)NC(C)C)c2c1C was tested. Which AC50 did it give?
A: inactive

Q: For CCCc1nn(-c2ccccc2)c2c1C(c1cccs1)C(C#N)=C(N)O2 (stereo unspecified), which AC50 is on record?
A: inactive

Q: How did the AC50 turn out when CN(C(=S)NC(=O)c1ccccc1Br)C1CCCCC1 was run?
A: inactive

Q: CC1=NN(c2ccccc2)C(=O)C1C(=O)c1ccc(Cl)cc1 (stereo unspecified) was tested. Which AC50 did it give?
A: inactive

Q: Which AC50 does the source give for CCC(C)NC(=O)c1ccccc1NC(=O)Nc1ccccc1 (stereo unspecified) here?
A: inactive

Q: With CCN(CC)C(=O)Cn1cnc([N+](=O)[O-])n1 as the compound, how does the AC50 read?
A: inactive

Q: With C/C(CCc1ccc2c(c1)OCO2)=N\N=C1\NC(=O)CC(C(=O)Nc2ccccc2)S1 (stereo unspecified) as the compound, how does the AC50 read?
A: 8.91 µM (active)

Q: For Cn1c(=O)c(CCc2ccccc2)nc2cnc(Nc3ccccc3)nc21, which AC50 is on record?
A: inactive

Q: For Cc1ccccc1-c1nc(CS(=O)CC(=O)NCCN2CCN(Cc3ccccc3)CC2)c(C)o1 (stereo unspecified), which AC50 is on record?
A: 14.1 µM (active)

Q: COc1ccc(OC)c(-c2cc(C(=O)O)c3cc4ccccc4cc3n2)c1 was tested. Which AC50 did it give?
A: 3.98 µM (active)

Q: For Cc1onc(-c2ccccc2)c1C(=O)NC(CC(=O)O)c1ccc(OC(C)C)cc1 (stereo unspecified), which AC50 is on record?
A: inactive

Q: For CCCCN1C2=NCCCN2c2ccccc21, which AC50 is on record?
A: 5.01 µM (active)

Q: How did the AC50 turn out when CN(C)CCNC(=O)Cn1nc(-c2ccc(Cl)cc2)ccc1=O was run?
A: inactive

Q: For COc1cccc2[nH]c3c(N4CC(C)CC(C)C4)ncnc3c12 (stereo unspecified), which AC50 is on record?
A: 2 µM (active)

Q: For COc1cccc(Nc2ncc3nc(-c4ccc(Cl)cc4)c(=O)n(CCC#N)c3n2)c1, which AC50 is on record?
A: inactive

Q: COc1ccc(C(=O)Nc2cccc(OC(=O)c3ccc(C)c(C)c3)c2)cc1 was tested. Which AC50 did it give?
A: inactive

Q: Which AC50 does the source give for O=C(CSc1ncccn1)Nc1ccc(S(=O)(=O)N2CCCCC2)cc1 here?
A: inactive

Q: With NCCCNCCCCNCCCN as the compound, how does the AC50 read?
A: inactive

Q: Which AC50 does the source give for COc1cccc(Cn2c(=O)c(-c3cccs3)nc3cnc(Nc4cccc(OC)c4)nc32)c1 here?
A: inactive

Q: Which AC50 does the source give for O=C(O)[C@H]1CN(CCCP(=O)(O)O)CCN1 here?
A: inactive

Q: Which AC50 does the source give for CCOc1ccc(NC(=O)CN2CCN(S(=O)(=O)c3ccc(Cl)cc3)CC2)cc1 here?
A: inactive

Q: Which AC50 does the source give for CN(C)c1ncc2nc(-c3ccccc3)c(=O)n(C)c2n1 here?
A: inactive

Q: CCCCCCCCCCCCCCCCCC(=O)O[C@H](CC(=O)O)C[N+](C)(C)C was tested. Which AC50 did it give?
A: inactive

Q: With CCCc1nnc(SCC(=O)N2CCCCC2C)n1CC1CCCO1 (stereo unspecified) as the compound, how does the AC50 read?
A: inactive

Q: CN(C)C(=C(C#N)C#N)N1CCN(c2ccc(Cl)c(Cl)c2)CC1 was tested. Which AC50 did it give?
A: 1.12 µM (active)

Q: Which AC50 does the source give for C[C@@H]1C(=O)N(C)C(=O)c2nc[nH]c21 here?
A: inactive

Q: Which AC50 does the source give for CCCSc1cc(N2CCCC2)nc(-c2ccccc2)n1 here?
A: inactive

Q: For CC(=O)NC1=NN(c2ccccc2)C(=O)C1, which AC50 is on record?
A: inactive

Q: Which AC50 does the source give for N[C@H](C(=O)O)c1ccc(C(=O)O)cc1 here?
A: inactive

Q: For CCOC(=O)c1sc(NS(=O)(=O)c2ccccc2)nc1C, which AC50 is on record?
A: inactive

Q: With CCOc1cc2[nH]c(=O)n(CCC(=O)NCc3ccc(OC)cc3)c(=O)c2cc1OCC as the compound, how does the AC50 read?
A: inactive

Q: CC(N)=NCc1cccc(CN)c1 was tested. Which AC50 did it give?
A: inactive

Q: With Cn1nc(C(F)(F)F)c(/C=N/OC(=O)c2ccc(Cl)cc2)c1Cl as the compound, how does the AC50 read?
A: 15.8 µM (active)

Q: Which AC50 does the source give for Cn1c(CNS(=O)(=O)c2ccc(F)cc2)n[nH]c1=S here?
A: inactive

Q: For COC(=O)CCSc1cc([N+](=O)[O-])cc2c1c(C1OCCS1)nn2-c1ccccc1 (stereo unspecified), which AC50 is on record?
A: 12.6 µM (active)

Q: How did the activity, negative = inhibition turn out when O=C(O)CCCc1ccc2ccccc2c1 was run?
A: 0.631% [at 11.4 µM] (inactive)

Q: Which AC50 does the source give for CCOC(=O)c1c(NC(C)=O)sc2c(OC)cccc12 here?
A: inactive

Q: How did the AC50 turn out when O=C1CCCC2=C1C(c1ccc(Cl)cc1)C1C(=O)c3ccccc3C1=N2 (stereo unspecified) was run?
A: 25.1 µM (active)

Q: CCOC(=O)CSc1nc2ccccc2c(=O)n1CC1CCC(C(=O)NCc2ccco2)CC1 (stereo unspecified) was tested. Which AC50 did it give?
A: inactive

Q: How did the AC50 turn out when O=C(Nc1cccc2ccccc12)/C(=C/c1ccc([N+](=O)[O-])cc1)NC(=O)c1ccccc1 was run?
A: inactive

Q: How did the AC50 turn out when COc1ccccc1CNCc1cccs1 was run?
A: 0.794 µM (active)

Q: How did the AC50 turn out when CCCCC[C@H](CC(=O)NO)C(=O)N[C@@H](C(=O)N1CCC[C@H]1CO)C(C)C was run?
A: inactive

Q: For N#Cc1c2n(c3c(=S)nc[nH]c13)CCCCC2, which AC50 is on record?
A: inactive

Q: With O=C(CSc1nc2ccccc2c2ccccc12)c1ccccc1 as the compound, how does the activity, negative = inhibition read?
A: 15.3% [at 11.4 µM] (inactive)

Q: Which AC50 does the source give for CCOC(=O)c1c(NC(=O)/C=C/c2ccc3c(c2)OCO3)sc(C)c1CC here?
A: inactive

Q: Which AC50 does the source give for CCC(=O)N(C)/C=C1\Sc2ccccc2C1=O here?
A: inactive

Q: Which AC50 does the source give for COc1ccc(-c2cc(C(F)(F)F)n3ncc(C(=O)NCC4CCCO4)c3n2)cc1OC (stereo unspecified) here?
A: inactive
